The values below come from ChEMBL document CHEMBL3988442, “University of Dundee, Small-Polar-MMV Screening Library” (2021).

The structures appear in SMILES notation. The whole screen tested about 48,000 compounds, of which about 13,000 (27%) showed an effect of 50% or more. This is one part of the list.

The assay concerns Wolbachia pipientis. Put plainly: Anti-Wolbachia Cell-Based Screen. Format: functional. More on the design: scale not given: in the data most compounds retested in dose-response had high values. The settings on record: 5 µM.
With `CO[C@H]1CCN(S(=O)(=O)N(C)C)[C@@H]2CN(Cc3cccnc3)C[C@H]12.O=C(O)C(F)(F)F.O=C(O)C(F)(F)F`, the “Percent Effect” value came out at 0.8682%.
For the compound `CN(C)C(=O)N1CCCC2(CCN(Cc3ccncc3)C2)C1` (stereo not drawn), the “Percent Effect” value is reported as -11.09%.
With `O=C1Nc2ccccc2C12CCCN(Cc1ccncc1)C2` (stereo not drawn), the “Percent Effect” value is -10.97%.
The same measure for `Nc1cnc(-c2cccc3c2CCNC3)cn1`: 7.253%.
To `CC(Cn1cccn1)NCc1csc2c1CCCC2` (stereo not drawn) belongs 12.25%; to `Cc1noc(C)c1CNCc1ccccc1N(C)C1CCN(C)CC1`, 3.422%; to `Cc1nn(C)c2ncc(S(=O)(=O)N3CCN4CCCC4C3)cc12` (stereo not drawn), -0.5952%.
For `CN(C)C(=O)COC[C@H]1CC[C@@H]2[C@@H](CCN2Cc2ccccn2)O1.O=C(O)C(F)(F)F.O=C(O)C(F)(F)F`, the “Percent Effect” value is -0.6188%.
With `O=C1OCCC1N1CCN(C(=O)Cc2c[nH]c3ccccc23)CC1` (stereo not drawn), the “Percent Effect” value came to 5.817%.
As to `CC(C)NC(=O)c1ccc2c(c1)C1(CCN(C(C)C)CC1)C(=O)N2.O=C(O)C(F)(F)F`, the “Percent Effect” value turned out to be 106.4%.
The same measure for `O=C(O)C(F)(F)F.O=C(O)C(F)(F)F.c1cc(CO[C@H]2CC[C@H]3[C@H]2OCCN3Cc2nccs2)ccn1`: 124.9%; for `CC(C)CN1CCC2(CC1)C(=O)Nc1ccc(C(=O)N(C)C)cc12.O=C(O)C(F)(F)F`: -3.196%; for `CCN1CCOCC2(CCCN(C(=O)c3conc3C)C2)C1.O=C(O)C(F)(F)F` (stereo not drawn): 89.52%.
For the compound `CC(C)N1CCCC(Cc2nccnc2Cl)C1` (stereo not drawn), the “Percent Effect” value is 102.4%.
Turning to `CC(Cn1cncn1)NCCN1CCc2ccccc21` (stereo not drawn), the “Percent Effect” value is 1.288%.
For the compound `O=C(NCCc1c[nH]cn1)c1ccccc1C1CCNC1` (stereo not drawn), the “Percent Effect” value was -4.788%.
To `Clc1ccccc1CNC(Cn1cncn1)c1ccccc1` (stereo not drawn) belongs -5.969%.
To `O=C(Cc1ccsc1)N1C[C@@H]2OCCN(CC3CC3)[C@@H]2C1.O=C(O)C(F)(F)F` belongs -8.837%; to `O=C(O)C(F)(F)F.O=C(O)C(F)(F)F.O=C1CC2(CCN(Cc3ccccn3)C2)CN1c1cccnc1` (stereo not drawn), 1.703%.
Regarding `O=C(O)C(F)(F)F.O=C(O)C(F)(F)F.c1cnc(N2CCO[C@H]3CN(CC4CCOCC4)C[C@H]32)nc1`, the “Percent Effect” value is 110.6%.
In the case of `Cc1cc(C(F)(F)F)nc(N2CCN3CCCC3C2)n1` (stereo not drawn), the “Percent Effect” value came to 105%.
To `c1ccc(CN2CCN3C[C@H](Oc4cccnc4)C[C@H]3C2)nc1` belongs -1.108%.
As for `CC(C)[C@@H]1CN(C(=O)C2(c3ccccc3)CCN(C)CC2)C[C@H]1N(C)C`, the “Percent Effect” value is -1.656%.
The same measure for `CC(C)S(=O)(=O)N1C[C@@H](c2ccccc2)[C@H]2[C@H]1CCCCCN2C`: 189.5%.
The same measure for `COCCN1CCN(Cc2ccco2)Cc2ccc(C)nc21.O=C(O)C(F)(F)F.O=C(O)C(F)(F)F`: -4.487%; for `COc1cc(N2CCN(CC3CC3)c3nc(C)ccc3C2)ncn1`: 95.93%; for `Cl.NC1(c2nc(C(F)(F)F)cc(=O)[nH]2)CCCC1`: -15.07%.
With `O=C(O)C(F)(F)F.O=C(O)C(F)(F)F.c1cc(CO[C@@H]2CN(Cc3ccoc3)[C@@H]3CCCO[C@@H]32)ccn1`, the “Percent Effect” value was determined as 101.1%.
To `Cc1cc(CN2CCN3C[C@H](c4ccccc4)[C@@H](CO)[C@H]3C2)on1` belongs 124.7%; to `COCc1cn(C[C@H]2C[C@@H]3CCN2C[C@@H]3C(=O)N2CCOCC2)nn1`, -6.421%.
The same measure for `CC(C)CN1CC[C@@H]2[C@@H]1CCN2C(=O)N(C)C.O=C(O)C(F)(F)F`: -11.1%.
Consider `O=C1[C@@H]2CCN(CC3CC3)C[C@@H]2OCCN1c1cccnc1`, for which the “Percent Effect” value was -19.89%.
The same measure for `Cc1cccc(CO[C@@H]2CC[C@H]3[C@H]2OCCN3Cc2nccs2)n1.O=C(O)C(F)(F)F.O=C(O)C(F)(F)F`: -8.72%.
The same measure for `O=C(NC[C@H]1C[C@@H]2CCN1C[C@@H]2CN1CCCC1)c1ccco1`: 7.038%.
With `CCOCCN1CCO[C@H]2[C@H](OCc3ccccn3)CC[C@@H]21.O=C(O)C(F)(F)F.O=C(O)C(F)(F)F`, the “Percent Effect” value is 26.08%.
As to `CNS(=O)(=O)CC(=O)NC(C)Cc1cccc(Cl)c1` (stereo not drawn), the “Percent Effect” value amounted to -8.41%.
In the case of `COCCN1CCOCC2(C1)CN(C(=O)c1conc1C)CCO2.O=C(O)C(F)(F)F` (stereo not drawn), the “Percent Effect” value was 91.15%.
As to `CCS(=O)(=O)NC[C@]12COC[C@H]1CN(Cc1cccnc1)C2.O=C(O)C(F)(F)F.O=C(O)C(F)(F)F`, the “Percent Effect” value was -8.022%.
To `CC(Cc1ccccn1)N(C)Cc1ccc2c(c1)CCO2` (stereo not drawn) belongs 27.39%; to `CN1CCCC(Cc2cncc(Br)c2)CC1` (stereo not drawn), -8.172%; to `Cc1nc(N2C[C@H]3CC[C@@H](C2)N3)nc2cc(S(C)(=O)=O)ccc12`, 4.923%.
To `CO[C@H]1COCCN(Cc2c[nH]c3ccccc23)C1` belongs -3.317%; to `c1ccc(-c2cc(CN3C[C@H]4CC[C@H]3C4)on2)cc1`, 0.1259%; to `COCC(=O)N1C[C@@H]2OCCN(Cc3c(C)noc3C)[C@@H]2C1`, -12.28%.
Take `Cc1cnc(N2CCC[C@@H]3CN(CC(=O)N(C)C)C[C@@H]32)nc1.O=C(O)C(F)(F)F.O=C(O)C(F)(F)F`: the “Percent Effect” value is -0.2022%.
To `CC(=O)c1cc(C(=O)N2CC[C@@H]3CC[C@H](C2)N3C)c(=O)[nH]c1C` belongs -5.325%.
For the compound `Fc1cnc(N2CCO[C@H]3CN(CC4CCCC4)C[C@H]32)nc1.O=C(O)C(F)(F)F`, the “Percent Effect” value worked out at -2.844%.
Consider `CC(Cn1cccn1)NCC(=O)NC1CCOCC1` (stereo not drawn), for which the “Percent Effect” value is reported as 1.6%.
For the compound `Cc1ccccc1CC(=O)N1C[C@@H](O)[C@H](N2CCOCC2)C1`, the “Percent Effect” value is recorded as 153.4%.
For `Cc1cccc(CN2CCN3C(=O)NC[C@H]3C2)n1`, the “Percent Effect” value is -6.805%.
Take `CC(C)CCN1C[C@@H]2OCCN(c3ncc(F)cn3)[C@@H]2C1.O=C(O)C(F)(F)F`: the “Percent Effect” value is on record as 92%.
Take `COc1ccc(F)cc1C(=O)C1CCCN(Cc2ccc(C)s2)C1` (stereo not drawn): the “Percent Effect” value is listed as -15.99%.
In the case of `O=C(O)C(F)(F)F.O=C(O)C(F)(F)F.O=C1CC2(CCN(CC3CC3)C2)CN1c1cccnc1` (stereo not drawn), the “Percent Effect” value is 7.384%.
